HIV Env fusion – HIV envelope-mediated fusion inhibition; HeLa-JRFL Env/CEM21 cell fusion, luciferase; inhibition, % at 12.3 µM; actives 1.1% (n = 360,000); AID 651610;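 active = mean replicate inhibition score of at least 50 and every replicate individually at or above 50; inconclusive = only one of the two criteria met; inactive = mean below 50 and not all replicates reaching 50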
Wnt bcat act – Wnt/beta-catenin pathway activation | Wnt/beta-catenin reporter cell assay, activator, plate reader | activation, % at 9.35 µM | actives 1.2% (n = 300,000) | AID 743398; in the data active = activation above about 30%, passing the limit was not always enough; inconclusive = no clear call, values can overlap the other calls
miR122 inh – blocks miR-122 activity in Huh7 sensor cells; activation (reporter increase), % at 12.5 µM; actives 0.3% (n = 340,000); AID 602342; Huh7 miR-122 Renilla luciferase sensor, 48 h; neutral wells = 0, positive control = 100;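 active = mean replicate activation score at least 90 and every replicate individually at or above 90; inconclusive = only one of the two criteria met; inactive = neither criterion met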;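 also: higher luciferase means less miR-122 activity so hits act as miR-122 inhibitors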
MITF act – increases MITF-driven TRPM1 promoter luciferase signal; AID 588334; SK-MEL-5 TRPM1-promoter luciferase, 24 h; % of positive control, neutral wells = 0; activation, % at 12.5 µM; actives 0.75% (n = 300,000);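 active = mean activation of at least 80% with every replicate also reaching 80%; inconclusive = mean reaches 80% but some replicate falls short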
esBAF inh – inhibitors of esBAF chromatin remodeling in mouse ES cells | Bmi1-luciferase knock-in reporter, 24 h; 100% = twice the neutral-well signal | actives 2% (n = 350,000) | reporter increase, % at 12.5 µM; in the data active = activation above about 40%; inconclusive = no clear call, values can overlap the other calls;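 also: a rise in the Bmi1 reporter signal indicates esBAF inhibition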
Of the large screens only hits and unclear results are named; the others gave an inactive call. Only some compounds are listed: those with a hit (about 3.4% of all), similar ones and a draw of the others.

COC(=O)c1nn(-c2ccc3c(c2)CCN3C(C)=O)cc1O	HIV Env fusion 73 (no result: Wnt bcat act, esBAF inh)
C[C@H](CO)N1C[C@H](C)[C@H](CN(C)C(=O)C2CCC2)Oc2cc(-c3ccc(F)cc3)ccc2S1(=O)=O	none (no result: Wnt bcat act, MITF act, esBAF inh)
C/C=C/c1ccc2c(c1)O[C@H](CN(C)C(=O)c1cccc(F)c1)[C@@H](C)CN([C@H](C)CO)S2(=O)=O	none (no result: Wnt bcat act, MITF act)
CCC(=O)Nc1ccc2oc(-c3cccc(C)c3)nc2c1	none (no result: HIV Env fusion, Wnt bcat act)
Nc1nc(-c2ccc(Oc3ccccc3)cc2)cs1	esBAF inh 68 (no result: miR122 inh, MITF act)
Cc1oc(-c2ccc(Cl)cc2)nc1CN1CCCC(C(=O)NCc2cccnc2)C1 (stereo unspecified)	HIV Env fusion 86.7 (no result: Wnt bcat act, MITF act)
COc1ccc(NC(=O)N(C)C[C@@H]2Oc3c(NC(=O)C4CCOCC4)cccc3C(=O)N([C@H](C)CO)C[C@H]2C)cc1	none (no result: HIV Env fusion, Wnt bcat act, MITF act)
Cc1nn(Cc2c(F)c(F)c(F)c(F)c2F)c(C)c1NC(=O)c1ccc(COc2ccc(F)cc2)o1	HIV Env fusion 67
CNC[C@H](CC1CCCCC1)NC[C@H](Cc1ccccc1)NCCC12CC3CC(CC(C3)C1)C2	HIV Env fusion 92.9 (no result: miR122 inh)
COc1ccc(Oc2ncnc3sccc23)cc1	MITF act 88.4, esBAF inh 45.1
Cn1ccsc1=NC(=O)c1ccc(Cl)cc1	none (no result: miR122 inh, esBAF inh)
O=S(=O)(c1ccc2c(c1)CCN2)N1CCOCC1	none (no result: HIV Env fusion, miR122 inh)
N#Cc1ccc(S(=O)(=O)N2CCCCC2c2cc(C(=O)Nc3cccc4c3CCCC4)no2)cc1 (stereo unspecified)	HIV Env fusion 60 (no result: MITF act)
Cc1cc(=O)oc2cc(NC(=O)c3ccccc3OC(F)F)ccc12	esBAF inh 53
COc1ccc2[nH]cc(C(=O)CNc3nc(C)cs3)c2c1	Wnt bcat act 42, esBAF inh 70 (no result: MITF act)
Nc1nc(-c2ccc(C(=O)O)cc2)cs1	none (no result: miR122 inh)
O=C1CCCC2=C1C(c1ccc(Cl)cc1)C1C(=O)c3ccccc3C1=N2 (stereo unspecified)	HIV Env fusion 59.5
O=C(/C=C/c1cccs1)NCc1cccs1	Wnt bcat act 43 (no result: MITF act, esBAF inh)
CCN(Cc1nc2cc(Cl)ccc2c(=O)[nH]1)C(=O)c1cc(C2CC2)nn1-c1ccccc1	HIV Env fusion 86 (no result: miR122 inh, esBAF inh)
Cc1ccc2nc(C)/c(=N\O)c(C)nc2c1	esBAF inh 55 (no result: Wnt bcat act)
Cc1ccc(Sc2c([N+](=O)[O-])c(=O)n(C)c3ccccc23)cc1	Wnt bcat act 32.3 (no result: miR122 inh, MITF act)
Nc1nc(-c2ccc(-c3ccccc3)cc2)cs1	esBAF inh 59
Cc1oc2c(c1C(=O)O)C(=O)c1ccccc1C2=O	none
COc1ccccc1C(=O)Nc1ccc2c(c1)C(=O)N(C)[C@H]1CC[C@@H](CC(=O)NCc3ccc(Cl)c(Cl)c3)O[C@@H]1CO2	none (no result: HIV Env fusion, Wnt bcat act, MITF act)
CC(=O)N(C)C[C@@H]1Oc2ncc(C#Cc3ccccc3F)cc2C(=O)N([C@H](C)CO)C[C@@H]1C	none (no result: Wnt bcat act, MITF act)
COc1ccc(Cn2c(=O)[nH]c3cc(C(=O)N4CCN(c5ccccc5OC)CC4)ccc3c2=O)cc1	none (no result: HIV Env fusion, Wnt bcat act, miR122 inh)
CC(C)CCN1CCN=C1Nc1ccccc1	HIV Env fusion 59.8
C[C@@H]1CN([C@@H](C)CO)C(=O)c2cc(NC(=O)CCC(F)(F)F)ccc2O[C@@H](C)CCCCO[C@H]1CN(C)C(=O)CCCN(C)C	none (no result: Wnt bcat act, MITF act)
Cc1ccc2c(COC(=O)c3ccccc3Cl)cc(=O)oc2c1	MITF act 180.8, esBAF inh 70.9
CCC(=O)Nc1ccc2c(c1)C(=O)N(C)C[C@H](OC)[C@@H](C)CN(C(=O)CC)[C@@H](C)CO2	none (no result: Wnt bcat act, miR122 inh, MITF act)
c1ccc(NC2=Nc3ccccc3CC2)cc1	MITF act inconclusive, esBAF inh 46 (no result: HIV Env fusion, Wnt bcat act)
COc1ccc(S(=O)(=O)N(C)C[C@@H]2Oc3ccc(NC(=O)C4CCCCC4)cc3CC(=O)N([C@H](C)CO)C[C@H]2C)cc1	none (no result: Wnt bcat act, MITF act)
NC(CCc1ccccc1)c1csc(NC(=O)NCCc2ccccc2)n1 (stereo unspecified)	none (no result: MITF act)
CCCCn1cnc2c(oc3ccccc32)c1=O	MITF act 99, esBAF inh inconclusive
Cc1ccc(O)c(CN(C)Cc2cc(C)ccc2O)c1	esBAF inh 51
COc1ccc(C2CC(c3ccccc3)=NN2C(=S)Nc2ccccc2)cc1 (stereo unspecified)	none
O=C(Nc1ccccc1-c1ccccc1)c1ccc(=O)[nH]n1	esBAF inh 43
Cc1ccc2c(c1)c1c3n2CCN(CC(N)=O)C3CCC1 (stereo unspecified)	HIV Env fusion 81.0 (no result: miR122 inh, MITF act)
COC(=O)c1ccc(C(=O)N=c2sccn2C)cc1	MITF act 83.0, esBAF inh 59.6
CO[C@H]1CN(C)C(=O)c2cccc(C#N)c2OC[C@@H]2O[C@H](CC[C@H]2OC)CCN(C)C(=O)[C@H]1C	none (no result: Wnt bcat act, miR122 inh, MITF act)
COc1ccc(-c2ccc(OC)cc2)cc1	MITF act inconclusive, esBAF inh 54 (no result: Wnt bcat act)
CC1(C)CC(=O)c2c(O)cc(OCc3ccc([N+](=O)[O-])cc3)cc2O1	esBAF inh 47 (no result: Wnt bcat act)
CO[C@@H](CN(C)S(=O)(=O)c1cn(C)cn1)[C@H](C)CN(C(=O)Nc1ccc(F)cc1)[C@@H](C)CO	none (no result: HIV Env fusion, Wnt bcat act, miR122 inh, MITF act)
CCNC(=O)C[C@@H]1CC[C@@H](NS(=O)(=O)c2ccc(C)cc2)[C@H](CO)O1	none (no result: Wnt bcat act, miR122 inh, MITF act)
Cn1cccc1C(=O)N/N=C/c1c(Cl)cccc1Cl	MITF act 92
C[C@H]1CCCCO[C@@H](CN(C)C(=O)C2CCCCC2)[C@@H](C)CN([C@@H](C)CO)C(=O)c2cc(NC(=O)C3CCCCC3)ccc2O1	none (no result: Wnt bcat act, MITF act)
COc1ccc(-c2nnc(-c3ccc(N(C)C)cc3)o2)cc1	none (no result: Wnt bcat act)
Cc1cc(Cl)nc(-c2ccccc2)n1	none (no result: miR122 inh, esBAF inh)
CC(=O)N(C)C[C@H]1Oc2ncc(C#C[C@H](C)O)cc2C(=O)N([C@@H](C)CO)C[C@@H]1C	none (no result: Wnt bcat act, MITF act)
COc1ccc(CN2C[C@@H](C)[C@H](OC)CN(C)C(=O)c3ccc(NC(=O)c4nc5ccccc5s4)cc3OC[C@H]2C)cc1	esBAF inh 64 (no result: Wnt bcat act, miR122 inh, MITF act)
C[C@H]1CN([C@@H](C)CO)C(=O)c2cc(C3=CCCCC3)cnc2O[C@@H]1CN(C)C(=O)Nc1ccccc1	none (no result: Wnt bcat act, MITF act)
Cc1ccc(C(=O)Nc2cccc(-c3ccc(N4CCOCC4)nn3)c2)cc1[N+](=O)[O-]	Wnt bcat act 32.8, MITF act 102.8, esBAF inh 41.4
O=C(C[C@@H]1CC[C@H]2NC[C@H](O)COC[C@@H]2O1)Nc1nccs1	none (no result: Wnt bcat act, MITF act)
CCOC(=O)c1c(CN2CCOCC2)n(-c2ccccc2)c2cc(Br)c(O)c(CN(C)C)c12	none (no result: HIV Env fusion, Wnt bcat act, miR122 inh)
Cc1ccc(C(=O)OCC(=O)N2CCCc3ccccc32)cc1C	none
CCOC(=O)C(=NC(C)(C)C)NNc1cc(Cl)ccc1Cl	none (no result: miR122 inh, esBAF inh)
Cc1ccccc1C(=O)O/N=C(\N)c1ccc([N+](=O)[O-])cc1	esBAF inh 57 (no result: MITF act)
O=C(N[C@H]1CC[C@@H](CCNC(=O)C2CCOCC2)O[C@H]1CO)c1ccccn1	none (no result: Wnt bcat act, miR122 inh, MITF act)
CC(C)n1c(SCC(=O)Nc2nc3c(s2)CCCC3)nc2c1c(=O)n(C)c(=O)n2C	HIV Env fusion 87.5
O=C1c2ccccc2NC(c2cccc([N+](=O)[O-])c2)N1CCc1ccccc1 (stereo unspecified)	esBAF inh 45.8
COc1ccccc1N(CC(=O)Nc1ccccc1)S(=O)(=O)c1cccs1	none
Cc1ccc(O)c(CP(=O)(c2ccccc2)c2ccccc2)c1	none (no result: esBAF inh)
CC(=O)c1c(C)[nH]c(C(=O)OCC(=O)N2CCc3ccccc32)c1C	esBAF inh 54
O=C(c1cc2ccccc2oc1=O)N1CCN(c2ccccn2)CC1	none
CCn1c(C(=O)N2CCCC(C(=O)NCCCc3ccccc3)C2)cc2sccc21 (stereo unspecified)	HIV Env fusion 65.6 (no result: Wnt bcat act, miR122 inh, esBAF inh)
CCc1ccccc1NC(=O)c1cc([N+](=O)[O-])ccc1N1CCOCC1	none
Cn1c(COc2ccc(C(=O)O)cc2)nc2ccccc21	none
